Results reported in PubChem BioAssay AID425 (Sanford-Burnham Center for Chemical Genomics, 2006).
Several values for one entry are separate records, joined by “and”; a condition that tells them apart may be missing. Identical values can stand only once. Hit rate of the full screen: of about 110,000 compounds, about 190 (0.17%) were called active. The sample holds actives, similar compounds and a random draw of the others, so the mix is not that of the screen. Potency and affinity values are given separately. Values without a mark were called inactive. Cut-off read from the data, not from the text of the source: active = inhibition above about 50%; inactive = the rest.

Biological target: Dual specificity protein phosphatase 6 (Rattus norvegicus) (UniProt Q64346)
Test: inhibition of rat DUSP6 enzyme activity – biochemical, in vitro, primary screen (AID 425);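 note: plate controls were vehicle for no effect and reference inhibitor for full effect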
Settings: recombinant MKP-3 phosphatase activity, fluorescence; at 20 µM; stronger effect = higher value

Dual specificity protein phosphatase 6 (Rattus norvegicus), sequence (Q64346 whole entry, looked up): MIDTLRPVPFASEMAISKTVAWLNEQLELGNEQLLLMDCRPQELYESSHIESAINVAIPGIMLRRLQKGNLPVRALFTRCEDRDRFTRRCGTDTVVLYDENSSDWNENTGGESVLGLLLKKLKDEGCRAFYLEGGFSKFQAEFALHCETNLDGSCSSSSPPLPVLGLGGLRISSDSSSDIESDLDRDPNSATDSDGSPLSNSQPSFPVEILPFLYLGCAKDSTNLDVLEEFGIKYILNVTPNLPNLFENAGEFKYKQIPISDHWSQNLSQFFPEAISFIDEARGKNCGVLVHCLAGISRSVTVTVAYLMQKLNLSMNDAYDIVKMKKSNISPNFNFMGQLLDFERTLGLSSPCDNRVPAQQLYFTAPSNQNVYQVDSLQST

| Compound | inhibition |
| --- | --- |
| CCOc1ccc(N2C(=O)NC(=O)/C(=C\c3ccc(I)o3)C2=O)cc1 | 5.3% |
| Cc1cc([N+](=O)[O-])cc2c1NC(=O)C2=O | 79.8% (active) |
| O=C1NC(=S)S/C1=C\c1ccccc1OS(=O)(=O)c1ccc([N+](=O)[O-])cc1 | 1.6% |
| COc1ccc(/C=N/NC(=O)CCn2c3ccccc3c3ccccc32)cc1 | 0.1% |
| O=C(O/N=C1/CCCc2c1sc1nc3n(c(=O)c21)CCCCC3)c1ccc([N+](=O)[O-])cc1 | -4.1% |
| COc1cc(/C=C2\SC(NC(C)=O)=NC2=O)cc(Br)c1OC | 3.2% |
| CCc1ccc(O)c(N=Cc2cc(Br)cc(Br)c2O)c1 | 1.5% |
| COc1cccc(-c2cc(C(=O)Nc3c(C)nn(Cc4ccccc4)c3C)no2)c1 | 0.1% |
| O=C1/C(=C/c2ccc(O)c(O)c2)SC(=S)N1c1ccc(O)cc1 | 8.5% |
| Cc1ccc(-c2csc3nnc(SCC(=O)Nc4nsc(-c5ccccc5)n4)n23)cc1 | -3.1% |
| O=C(O)c1cccc(N2C(=O)c3ccc4c5c(ccc(c35)C2=O)CC4)c1 | 71.8% (active) |
| O=C1NN(c2ccccc2)C(=O)/C1=C/c1ccc(-c2ccc(F)cc2)o1 | -3.3% |
| Brc1cccc(CN2CCN(C3CCN(Cc4ccccc4)CC3)CC2)c1 | 3.4% |
| Cc1ccc(C)n1-c1ccc(SCC(=O)O)cc1 | 106% (active) |
| CC(=O)Nc1ccc(S(=O)(=O)NC(CC(=O)O)c2ccc(OC(C)C)cc2)cc1 (centres undefined) | 7.9% |
| Cc1cc2n(n1)SC(Nc1ccccc1)N2 (centres undefined) | 61.5% (active) |
| CCOc1ccc2nc(Nc3nc(O)c(C)c(=O)[nH]3)nc(C)c2c1 | 0.7% |
| Cc1ccc(C)c(S(=O)(=O)NCc2cccnc2)c1 | -4.3% |
| CC1(C(=O)O)CCC(C(=O)N2CCOCC2)C1(C)C (centres undefined) | -3.7% |
| O=C(c1ncc[nH]1)c1ccccc1C(=O)N1CCOCC1 | 1.3% |
| O=S(=O)(NCCOCCNS(=O)(=O)c1ccccc1)c1ccccc1 | -1.6% |
| O=C1C=CC2=C3Oc4c(ccc5cc(O)ccc45)C(c4ccccc4C(=O)O)C3C=CC2=C1 (centres undefined) | 82.7% (active) |

| Compound | inhibition |
| --- | --- |
| CCOC(=O)c1sc2ncn(C(C)C(=O)OC)c(=O)c2c1C (centres undefined) | -14.1% |
| CCc1c(C)c2ccc(OCC(C)=O)c(C)c2oc1=O | 5.8% |
| Oc1c(Br)ccc(Cl)c1C=Nc1cccc2nsnc12 | 117% (active) |
| O=C(CCCn1c(=O)c2sccc2n(Cc2ccc(F)cc2)c1=O)NCc1ccco1 | -8.3% |
| Cc1ccsc1C=Nc1ccc(O)cc1 | -7% |
| CC(=O)c1ccc(N2C(=O)c3c(Cl)c(Cl)c(Cl)c(Cl)c3C2=O)cc1 | 1.4% |
| COc1ccc([N+](=O)[O-])cc1NC(=O)c1ccc(N(C)C)cc1 | 1.4% |
| O=C(CSc1ccccn1)N/N=C\c1c[nH]c2ccccc12 | -0.6% |
| COc1ccc(Br)c(C=Nc2cccc3nsnc23)c1O | 14.8% |
| O=C(COc1ccccc1[N+](=O)[O-])Nc1ccc(-c2nc3ncccc3o2)cc1 | 16% |
| COc1ccc(/C=C2/NC(=O)/C(=C/c3ccc(OC)cc3)C2=O)cc1 | 4.5% |
| Cc1cc(C)n(C(=O)CNC(=O)c2ccco2)n1 | 1.1% and -4% |
| CN(C)CCCNC(=O)c1cccc(F)c1 | -3.1% |
| CCn1cc(C(=O)NC2CCCC2)c(=O)c2cc(S(=O)(=O)N3CCOCC3)ccc21 | 3.9% |
| CN1C(=O)NC(=O)/C(=C/c2ccc(-c3ccc(Cl)cc3)o2)C1=O | 39.8% |
| CCOC(=O)C1(C)C=C(Nc2ccc(S(=O)(=O)Nc3nccs3)cc2)C(=O)N1c1ccccc1 (centres undefined) | 2.7% |
| O=C1N=c2ccccc2=C1c1s/c(=N/N=C2/C(=O)Nc3ccccc32)n(-c2ccc(O)cc2)c1O | 69.8% (active) |
| O=c1[nH]c(=S)n(-c2ccccc2F)c(O)c1C=C1C=CC=N1 | 60.5% (active) |
| O=c1/c(=C/c2ccc(-c3ccc(Cl)cc3)o2)sc2nc3ccccc3n12 | -1.6% |
| Oc1c(Br)cc(Br)cc1C=Nc1ccc(Br)c2cccnc12 | 52.9% (active) |
| COCCn1c(SCC(=O)Nc2cccc(OC)c2)nnc1-c1ccc(Cl)cc1 | -2.5% |
| Cc1ccc2c(c1)C1C=CCC1C(c1ccc([N+](=O)[O-])cc1)N2 (centres undefined) | 3.4% |

| Compound | inhibition |
| --- | --- |
| O=C(Nc1ccc(-c2nc3ccccc3[nH]2)cc1)c1ccccc1 | -0.7% |
| Cn1c(O)c(/C=C2/C=CC=N2)c(=O)n(-c2ccccc2)c1=S | 95.6% (active) |
| CC(=O)Nc1ccc(S(=O)(=O)/N=C2\C=CC(=O)c3ccccc32)cc1 | 111% (active) |
| Cc1ccccc1C(=O)Nc1cccc(C(=O)Nc2ccccc2Cl)c1 | 0.2% |
| CN1CCN(CCCn2cnc3c(=O)oc4ccccc4c32)CC1 | -0.6% |
| COc1ccc(/C=N/NC(=O)COc2ccc3c(C)cc(=O)oc3c2)cc1 | -1.4% |
| O=C(NN1C(=O)/C(=C/c2cc3c(cc2[N+](=O)[O-])OCO3)SC1=S)c1ccccc1Cl | 8.9% |
| NC(=O)C1C(=O)Oc2ccccc2C1=O (centres undefined) | 1.6% |
| CN=CC1=C(O)c2ccccc2C1=O | -0.6% |
| CCN(CC)CC(=O)Nc1c(Br)ccc2c1OCO2 | -11.8% |
| Cc1ccc(S(=O)(=O)Nc2cc(Sc3nc4ccccc4[nH]3)c(O)c3ccccc23)cc1 | 8.1% |
| O=C1NC(=O)N(c2ccccc2)C(=O)/C1=C\c1cccn1-c1cccc([N+](=O)[O-])c1 | 4.5% |
| Cc1c(NS(=O)(=O)c2ccc3c(c2)CCN3C(=O)C2CC2)c(=O)n(-c2ccccc2)n1C | -3.7% |
| CC1(C)CC(=O)C2=C(C1)OC1=C(C(=O)CC(C)(C)C1)C2c1ccc(-c2nnc(N)s2)cc1 | 5.6% |
| O=C(c1ccco1)N1CCN(S(=O)(=O)c2ccc(Br)s2)CC1 | -14.7% |
| CC(=O)N(C)c1ccc(NC(=S)Nc2ccccc2)cc1 | 2.9% |
| CCCCOCCCNC(=O)N[C@@H](CC(C)C)C(=O)O | 7.7% |
| CCOc1ccc(NC(=O)CSC(N)=O)cc1 | -0.4% |
| Cc1ccc(S(=O)(=O)Nc2cc(Sc3ncn[nH]3)c(O)c3ccccc23)cc1 | 56% (active) |
| CCOC(=O)c1ccc(NC(=O)CN(c2ccccc2OC)S(=O)(=O)c2ccccc2)cc1 | -2.1% |
